Reference: PubChem BioAssay AID651814 (National Center for Advancing Translational Sciences (NCATS), 2012)
Screen size: about 2,100 compounds; about 590 (28%) were called active. Inconclusive results (about 42%) are left out. The list shows a part of the results. A number with no mark means an inactive call. The call rests on the fitted dose curve; in most records, active means well fitted inhibition curve with a large enough effect; inconclusive means small, poorly fitted or top-dose-only effect; inactive means flat fitted curve, though single readings scatter.

What follows are compounds tested against DNA dC->dU-editing enzyme APOBEC-3F (Homo sapiens) (UniProt Q8IUX4) (assay: qHTS for inhibitors of Vif-A3F interactions: Cherry picks). Settings: HeLa A3F-eYFP + Vif (tagged APOBEC3F with the HIV-1 protein that degrades it), eYFP fluorescence, 24 h.
In short: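 Read-out: yellow fluorescence (ex 488 nm, em 500-530 nm) by laser-scanning cytometer after 24 h compound exposure, several concentrations, at 37 deg C. Cells: HeLa line stably co-expressing Vif and C-terminally eYFP-tagged A3F; MG132 served as positive control.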
Further: nearly all actives have a fitted effect of over 70% in size.
Potency means the concentration at half of the fitted maximal effect.
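Wherever max response is given: % of control where 0% means no effect; active compounds raise eYFP fluorescence by blocking Vif-driven A3F loss.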

Sequence of DNA dC->dU-editing enzyme APOBEC-3F (Homo sapiens) (Q8IUX4 whole entry, looked up): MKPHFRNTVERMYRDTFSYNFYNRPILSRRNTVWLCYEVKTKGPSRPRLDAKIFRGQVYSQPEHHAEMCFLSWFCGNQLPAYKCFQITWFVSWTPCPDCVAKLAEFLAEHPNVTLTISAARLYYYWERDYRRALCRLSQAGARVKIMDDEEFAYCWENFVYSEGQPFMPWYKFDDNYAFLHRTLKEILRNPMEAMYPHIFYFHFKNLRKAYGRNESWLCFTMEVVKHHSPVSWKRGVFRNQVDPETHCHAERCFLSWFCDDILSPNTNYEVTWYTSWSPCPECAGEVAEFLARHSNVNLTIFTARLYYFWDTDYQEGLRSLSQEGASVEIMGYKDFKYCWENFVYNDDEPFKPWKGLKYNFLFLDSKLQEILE

Compound | max response [%] | Potency
COc1ccc(NC(=O)c2cccc3ccccc23)cc1 | -30 | 
COc1ccc(C(=O)C[n+]2cccc3cc(Cl)ccc32)cc1 |  | 18.4 µM (active)
CC(=O)c1ccc2cccc3c2c1N=CN3C |  | 15.8 µM (active)
Cc1ccc(S(=O)(=O)N2CCCCC2CCNC(=O)C(=O)NCc2ccco2)cc1 (stereo not given) | -26.1 | 
CCN(CC)c1ccc(/C=C2\C(=N)N3N=C(CC(=O)N4CCOCC4)SC3=NC2=O)cc1 |  | 0.396 µM (active)
COc1ccc(/C=c2\s/c(=C/C(=O)c3ccc(C)cc3)[nH]c2=O)c(OC)c1 |  | 18.4 µM (active)
N#CC1=C(N)Oc2ccc3ccc(O)cc3c2C1c1ccsc1 (stereo not given) | -15.9 | 
CCOC(=O)c1ccc(NC(=O)CSc2nc(-c3ccc(OC)cc3)cc(C(F)(F)F)c2C#N)cc1 |  | 18.4 µM (active)
O=C(/C=C/c1ccccc1)Nc1ncn[nH]1 | -21.2 | 
Cc1ccc(S(=O)(=O)CCSc2nc(C)cc(C(F)(F)F)c2C#N)cc1 |  | 15.8 µM (active)
COc1ccc(NC(=O)/C(C#N)=C/C=C/c2ccco2)cc1 | -30 | 
O=c1[nH]c2cc(Br)cnc2nc1/C=C(\O)c1ccc(F)cc1 |  | 13 µM (active)
COc1ccc2c(C)cc(SCC#N)nc2c1 |  | 20.6 µM (active)
CC(C)c1cccc(-c2ccc3c(c2)S(=O)(=O)c2cccc(C(=O)NCc4ccccc4)c2C3=O)c1 | -28.2 | 
Fc1ccc(-c2cnn3c(-c4cccs4)ccnc23)cc1 |  | 4.98 µM (active)
Cc1ccccc1OCC(=O)N/N=C/c1ccc(N(C)C)cc1 | -27.7 | 
COc1cc(OC)c(C2Nc3cccc4cccc(c34)N2)c(OC)c1 | -0.492 | 
COc1cc(/C=C(\C#N)c2nc3ccccc3[nH]2)ccc1O | 6 | 
CC(C)CN(CC(C)C)S(=O)(=O)c1ccc(C(=O)Nc2sc3c(c2C(N)=O)CCN(C(C)C)C3)cc1 |  | 20.6 µM (active)
O=CNc1ccc2c3c(cccc13)-c1ccccc1-2 |  | 14 µM (active)
Cc1ccc2nc(/C(C#N)=C\c3ccc([N+](=O)[O-])o3)[nH]c2c1 |  | 3.26 µM (active)
CCOC(=O)CSc1nc2c(c(=O)[nH]1)C(C)(CC)Cc1ccccc1-2 (stereo not given) |  | 8.2 µM (active)
CCc1ccc2nc(SCC(=O)Nc3ccccc3N3CCOCC3)c(C#N)cc2c1 |  | 1.46 µM (active)
CCOC(=O)c1ccc(/C=C2/C=C(c3ccccc3)N(c3ccc(Cl)c(C(=O)O)c3)C2=O)cc1 |  | 20.6 µM (active)
CCCCOc1ccc(/C=C/C2=CC(C)(C)NC(=S)N2)cc1OCC | -3.97 | 

Compound | max response [%] | Potency
COc1ccc2nccc(/C=C/c3ccc(N(C)C)cc3)c2c1 |  | 23.1 µM (active)
O=C(NCc1ccco1)c1cccc2c1C(=O)c1ccc(N3CCC(Cc4ccccc4)CC3)cc1S2(=O)=O |  | 23.1 µM (active)
CCCCCCc1cc2cc(-c3nnc(-c4ccccc4)o3)c(=O)oc2cc1O |  | 3.96 µM (active)
Cn1cccc1/C=C1\SC(=Nc2cccc(O)c2)NC1=O |  | 15.8 µM (active)
NC(=O)c1cccc(-c2ccnc3c2CC(C(=O)NCc2ccco2)O3)c1 (stereo not given) | -22.9 | 
O=C1c2ccccc2C(=O)c2cc(N3CCCCC3)ccc21 |  | 8.86 µM (active)
COc1cc(-c2noc(C)c2/C=C/c2ccc(OC(C)=O)cc2)cc(OC)c1OC |  | 0.627 µM (active)
O=C(NC(=S)Nc1c(Cl)cc(Cl)cc1Cl)c1ccccc1 | -0.292 | 
COc1ccc(OC)c(NC(=O)Cn2c(=O)n(-c3ccc(Cl)cc3)c(=O)c3c(C)c(C)sc32)c1 |  | 20.6 µM (active)
O=c1[nH]c2ccccc2nc1/C=C/c1ccc(F)cc1 |  | 14 µM (active)
CC(C)COc1ccc(C(=O)N/C(=C/c2cccc([N+](=O)[O-])c2)C(=O)O)cc1 | -0.401 | 
O=C1CC(c2cc(Br)ccc2F)c2cc3c(cc2N1)CCC3 (stereo not given) | -29.3 | 
N#CCC(=O)N/N=C/c1ccc(N2N=C(c3ccccc3)CC2c2ccccc2)cc1 (stereo not given) |  | 18.4 µM (active)
CCN1/C(=C/c2cccc[n+]2C)Sc2ccc(OC)cc21 |  | 18.4 µM (active)
COc1cc(/C=C(\C#N)c2nc3ccccc3s2)ccc1OCC(=O)Nc1ccccc1 |  | 14 µM (active)
CCn1c(CNC(=O)C23CC4CC(CC(C4)C2)C3)nnc1SCC(=O)Nc1ccc(OC)cc1 | 6.03 | 
Cc1sc2ncnc(SCC(=O)NC(C)(C)C)c2c1C | 0.663 | 
COc1cc(CNCCSc2nnnn2C)ccc1OCc1c(F)cccc1Cl | -4.2 | 
Cc1ccc(S(=O)(=O)N2CCN(C(=O)CSC(=S)N3CCCC3)CC2)c(C)c1 | 1.16 | 
Cc1cc(-n2c(C)cc(C(=O)CCl)c2C)no1 | -21.8 | 
CN(NC(=O)c1ccccc1)c1nc2ccccc2nc1C(F)(F)F | -29.3 | 
O=C(O)c1ccccc1N/N=C/c1c(Sc2nnnn2-c2ccccc2)nc2ccccn2c1=O |  | 9.94 µM (active)
Cc1cccc2cc(C#N)c(SCC(=O)N3CC(=O)Nc4ccccc43)nc12 |  | 4.44 µM (active)
Nc1c(C(=O)Nc2ccc(S(=O)(=O)N3CCCC3)cc2)sc2nc3ccc(OC(F)(F)F)cc3cc12 |  | 20.6 µM (active)
O=C(/C=C/c1ccco1)NC(=S)Nc1ccc(N2CCCC2)cc1 | -28 | 
